Test results published in PubChem BioAssay.
The source made the active and inactive calls.

Experiments:
[1] = molecular target: Albumin (Bos taurus) (UniProt P02769); experiment: compounds binding labelled BSA control protein – biochemical, small-molecule microarray, Alexa647 label, 635/667 nm fluorescence, artefact control for SMM control protein annotation, profiling panel (AID 1118); conditions: BSA-A647 binding, fluorescence 635 nm, higher = more signal;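 also: score merges 667 nm emission intensity and signal-to-noise per printed compound spot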
[2] = probe aXIP binding to arrayed compounds – biochemical, NeuroSMM set, 635/667 nm fluorescence, primary screen (AID 1119); conditions: small-molecule microarray, higher = more signal, called active from +8 up or from −8 down;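 also: probe is the protein aXip251-270 applied at 1 µg/mL to compound-printed slides; binding of probe to printed compounds measured as 667 nm fluorescence plus signal to noise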
[3] = probe aNOTCH3 binding on compound microarray – biochemical, small-molecule microarray, 635/667 nm fluorescence, primary screen (AID 1120); conditions: higher = more signal;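 also: probe is a biotin-tagged antibody raised against NOTCH3 rather than NOTCH3 protein; score merges spot fluorescence near 667 nm with spot signal to noise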
[4] = probe aNOTCH2 binding on compound microarray – biochemical, small-molecule microarray, 635/667 nm fluorescence, primary screen (AID 1121); conditions: higher = more signal;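 also: score merges feature fluorescence read at 667 nm with its signal to noise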
[5] = molecular target: Carbonic anhydrase 2 (Homo sapiens) (UniProt P00918); experiment: compounds binding carbonic anhydrase 2 – biochemical, small-molecule microarray, Alexa647-labelled CAII, profiling panel (AID 1122); conditions: CAII-A647 binding fluorescence, higher = more signal
[6] = COS7 lysate on small-molecule microarray, probe aHis, 635 nm (AID 1123); conditions: COS7 cell lysate, fluorescence, higher = more signal;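 also: z-score combines 667nm fluorescence intensity with signal-to-noise per printed compound spot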
[7] = probe aLAP1 signal on lysate-treated microarray – cell lysate, small-molecule microarray, COS7 lysate, primary screen (AID 1124); conditions: probe aLAP1, fluorescence, higher = more signal;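 also: lysate comes from COS7 cells expressing LAP1 and is applied at 0.3 µg/mL; score merges spot fluorescence near 667 nm with signal-to-noise over triplicate slides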
[8] = tested on: Sam68 (KHDRBS1); experiment: compounds binding KHDRBS1 protein – biochemical, small-molecule microarray, 635 nm fluorescence, primary screen (AID 1125); conditions: higher = more signal;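 also: score merges 667 nm channel intensity with signal to noise over triplicate slides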
[9] = tested on: Chordin-like protein 2 (CHRDL2); experiment: compounds binding chordin-like 2 – biochemical, small-molecule microarray, 635 nm fluorescence, primary screen (AID 1126); conditions: fluorescence 635 nm, higher = more signal;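 also: printed compound slides probed with Chrdl2 protein at 4 µg/mL for 1 h at 4 C; score merges 667 nm emission intensity with signal to noise over three replicate slides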
[10] = molecular target: Concanavalin-A (Canavalia ensiformis) (UniProt P02866); experiment: compounds binding concanavalin A lectin – biochemical, small-molecule microarray, Alexa647 label, 635 nm, artefact control for SMM control protein annotation, primary screen (AID 1127); conditions: ConA-A647 binding fluorescence, higher = more signal;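 also: z combines 667 nm emission intensity with signal-to-noise across three replicate slides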
[11] = compounds binding Alexa647 anti-His antibody – biochemical, small-molecule microarray, 635 nm fluorescence, artefact control for SMM control protein annotation, primary screen (AID 1128); conditions: higher = more signal;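 also: score merges feature fluorescence with signal-to-noise for each printed compound spot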
[12] = tested on: Human papillomavirus type 1a E7 protein (residues 1-88); experiment: HPV1a E7 small-molecule binders, primary screen, biochemical, small-molecule microarray, residues 1-88, 635 nm (AID 1129); conditions: small-molecule microarray binding, fluorescence 635 nm; higher = more signal
[13] = molecular target: Focal adhesion kinase 1 (Homo sapiens) (UniProt Q05397); experiment: PTK2 protein binding on printed compound slides – biochemical, small-molecule microarray, 635/667 nm fluorescence, BSA, DTT, primary screen (AID 1130); conditions: 635 nm fluorescence, higher = more signal;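 also: composite of spot emission at 667 nm and signal to noise over triplicate slides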
[14] = tested on: Fibrinogen (Alexa647-labelled); experiment: Alexa647-fibrinogen binding to printed small molecules – biochemical, small-molecule microarray, 635/667 nm fluorescence, artefact control for SMM control-protein annotation, profiling panel (AID 1131); conditions: fibrinogen-A647 binding fluorescence, higher = more signal;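 also: z-score merges 667 nm fluorescence with per-spot signal-to-noise over triplicate slides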
[15] = molecular target: Follistatin (Homo sapiens) (UniProt P19883); experiment: FST protein binding to printed compounds – biochemical, small-molecule microarray, 635/667 nm fluorescence, primary screen (AID 1132); conditions: 635 nm fluorescence, higher = more signal
[16] = molecular target: Fibroblast growth factor 2 (Homo sapiens) (UniProt P09038); experiment: basic fibroblast growth factor binding to printed compounds – biochemical, small-molecule microarray, 635/667 nm fluorescence, primary screen (AID 1133); conditions: FGF2, fluorescence 635/667, higher = more signal
[17] = JC-1 mitochondrial potential readout, lung cancer cells – cell-based, A549, JC-1 fluorescence, basal, 24 h, 100 nL, profiling panel (AID 1138); conditions: higher = more signal;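 also: A549 lung adenocarcinoma cells under basal conditions with no added stimulus; test concentration not given here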
[18] = tested on: Lefty1; experiment: Lefty1 protein binding to printed compounds – biochemical, small-molecule microarray, 635/667 nm fluorescence, primary screen (AID 1139); conditions: fluorescence 635/667, higher = more signal
[19] = tested on: wheat germ agglutinin (Triticum aestivum), Alexa647-labelled; experiment: Alexa647-WGA lectin binding to printed small molecules – biochemical, small-molecule microarray, 635/667 nm fluorescence, artefact control for SMM control-protein annotation, profiling panel (AID 1140); conditions: WGA-A647 binding, 635 nm fluorescence, higher = more signal;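 also: score merges 667 nm feature emission with signal to noise over triplicate slides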
[20] = molecular target: Luciferin 4-monooxygenase (Photinus pyralis) (UniProt P08659); experiment: inhibition of purified Photinus pyralis luciferase – biochemical, luminescence, purified enzyme, 2006 set, primary screen (AID 1141); conditions: purified firefly luciferase, SteadyGlo luminescence, 30 min; higher = more signal, called active from +8 up or from −8 down;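 also: cell-free assay with purified firefly luciferase at 100 ng per well in PBS; test concentration not given here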
Chain of Luciferin 4-monooxygenase (Photinus pyralis) (P08659 whole entry, looked up): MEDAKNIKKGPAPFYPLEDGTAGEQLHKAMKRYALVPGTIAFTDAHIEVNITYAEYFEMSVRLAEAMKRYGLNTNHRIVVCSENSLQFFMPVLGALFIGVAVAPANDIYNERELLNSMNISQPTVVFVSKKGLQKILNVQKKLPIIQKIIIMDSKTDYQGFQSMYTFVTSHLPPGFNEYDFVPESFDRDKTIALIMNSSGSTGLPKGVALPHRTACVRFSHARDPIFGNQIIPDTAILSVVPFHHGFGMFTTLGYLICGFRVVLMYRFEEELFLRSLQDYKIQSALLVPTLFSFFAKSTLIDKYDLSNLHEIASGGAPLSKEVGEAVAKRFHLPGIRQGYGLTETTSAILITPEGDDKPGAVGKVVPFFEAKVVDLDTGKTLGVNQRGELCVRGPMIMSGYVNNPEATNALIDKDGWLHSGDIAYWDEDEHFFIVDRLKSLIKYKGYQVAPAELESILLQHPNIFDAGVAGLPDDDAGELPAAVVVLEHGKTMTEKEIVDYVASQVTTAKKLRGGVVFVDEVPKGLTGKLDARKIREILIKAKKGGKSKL

Chain of Fibroblast growth factor 2 (Homo sapiens) (P09038 whole entry, looked up): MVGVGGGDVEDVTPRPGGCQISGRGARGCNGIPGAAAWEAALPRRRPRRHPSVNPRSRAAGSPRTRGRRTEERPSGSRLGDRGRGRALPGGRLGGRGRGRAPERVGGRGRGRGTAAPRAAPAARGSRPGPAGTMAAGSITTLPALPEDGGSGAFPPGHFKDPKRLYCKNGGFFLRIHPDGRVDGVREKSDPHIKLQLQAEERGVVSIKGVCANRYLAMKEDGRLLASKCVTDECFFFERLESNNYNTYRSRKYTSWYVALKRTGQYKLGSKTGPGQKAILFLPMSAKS
Chain of Albumin (Bos taurus) (P02769 whole entry, looked up): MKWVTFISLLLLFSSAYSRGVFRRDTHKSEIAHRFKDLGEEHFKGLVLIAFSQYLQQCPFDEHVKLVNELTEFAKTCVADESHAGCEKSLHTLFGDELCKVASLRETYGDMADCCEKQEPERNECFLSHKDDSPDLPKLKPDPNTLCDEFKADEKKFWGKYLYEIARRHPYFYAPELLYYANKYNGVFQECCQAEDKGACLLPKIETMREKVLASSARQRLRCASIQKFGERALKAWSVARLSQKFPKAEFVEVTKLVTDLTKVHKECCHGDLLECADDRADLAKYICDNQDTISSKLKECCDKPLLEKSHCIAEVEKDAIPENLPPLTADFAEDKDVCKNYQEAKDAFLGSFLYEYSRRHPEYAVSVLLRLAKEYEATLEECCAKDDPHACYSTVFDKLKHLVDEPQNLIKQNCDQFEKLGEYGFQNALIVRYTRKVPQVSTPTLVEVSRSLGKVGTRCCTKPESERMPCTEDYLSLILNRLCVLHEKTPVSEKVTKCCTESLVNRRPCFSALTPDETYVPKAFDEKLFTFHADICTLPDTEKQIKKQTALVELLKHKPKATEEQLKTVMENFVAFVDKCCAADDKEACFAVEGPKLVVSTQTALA
Chain of Focal adhesion kinase 1 (Homo sapiens) (Q05397 whole entry, looked up): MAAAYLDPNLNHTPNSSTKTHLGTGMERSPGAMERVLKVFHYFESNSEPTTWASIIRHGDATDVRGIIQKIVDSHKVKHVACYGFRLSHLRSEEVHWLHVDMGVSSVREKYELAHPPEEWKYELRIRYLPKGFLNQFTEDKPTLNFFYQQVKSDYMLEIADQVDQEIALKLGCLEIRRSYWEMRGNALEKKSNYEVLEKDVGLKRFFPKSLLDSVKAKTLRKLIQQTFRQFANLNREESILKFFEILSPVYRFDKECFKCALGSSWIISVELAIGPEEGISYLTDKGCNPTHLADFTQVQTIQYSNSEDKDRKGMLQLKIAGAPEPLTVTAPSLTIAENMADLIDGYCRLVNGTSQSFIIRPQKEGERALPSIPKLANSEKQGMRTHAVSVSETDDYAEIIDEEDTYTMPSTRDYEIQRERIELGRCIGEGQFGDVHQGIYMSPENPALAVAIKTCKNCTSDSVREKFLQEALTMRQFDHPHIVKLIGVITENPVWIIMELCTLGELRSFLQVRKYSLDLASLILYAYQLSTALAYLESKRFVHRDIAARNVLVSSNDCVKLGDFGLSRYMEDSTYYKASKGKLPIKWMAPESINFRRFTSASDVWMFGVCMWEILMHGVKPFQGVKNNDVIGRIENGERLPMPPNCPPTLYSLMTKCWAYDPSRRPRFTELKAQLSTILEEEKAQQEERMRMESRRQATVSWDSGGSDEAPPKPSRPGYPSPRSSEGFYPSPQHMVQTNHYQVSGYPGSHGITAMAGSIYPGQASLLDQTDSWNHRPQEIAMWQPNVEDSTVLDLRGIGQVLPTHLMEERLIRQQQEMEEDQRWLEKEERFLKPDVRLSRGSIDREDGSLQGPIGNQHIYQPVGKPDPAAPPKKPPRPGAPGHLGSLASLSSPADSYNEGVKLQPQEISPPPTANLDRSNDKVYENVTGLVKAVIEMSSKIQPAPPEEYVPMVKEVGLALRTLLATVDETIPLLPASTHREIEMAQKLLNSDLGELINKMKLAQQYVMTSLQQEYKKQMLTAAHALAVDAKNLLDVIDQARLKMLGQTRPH
Chain of Follistatin (Homo sapiens) (P19883 whole entry, looked up): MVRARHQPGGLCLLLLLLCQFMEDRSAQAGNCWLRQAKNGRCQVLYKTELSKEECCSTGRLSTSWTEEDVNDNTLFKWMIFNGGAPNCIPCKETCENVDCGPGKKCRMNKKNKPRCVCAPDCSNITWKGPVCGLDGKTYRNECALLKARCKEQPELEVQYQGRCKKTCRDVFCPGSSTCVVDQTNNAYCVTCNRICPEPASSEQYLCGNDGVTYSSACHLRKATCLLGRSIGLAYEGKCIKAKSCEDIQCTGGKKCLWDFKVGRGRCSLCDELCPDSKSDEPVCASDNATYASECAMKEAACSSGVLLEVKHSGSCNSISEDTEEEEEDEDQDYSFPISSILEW
Chain of Concanavalin-A (Canavalia ensiformis) (P02866 whole entry, looked up): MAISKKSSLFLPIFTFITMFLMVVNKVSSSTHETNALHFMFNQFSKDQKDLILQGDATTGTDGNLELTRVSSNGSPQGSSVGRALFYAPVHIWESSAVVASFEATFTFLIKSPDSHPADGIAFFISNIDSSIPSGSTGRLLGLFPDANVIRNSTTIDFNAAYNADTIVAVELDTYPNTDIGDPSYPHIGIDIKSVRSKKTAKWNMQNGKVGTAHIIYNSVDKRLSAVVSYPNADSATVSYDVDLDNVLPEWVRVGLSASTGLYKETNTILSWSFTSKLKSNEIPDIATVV

SMILES | composite z-score [1] | composite Z-score [2] | composite z-score [3] | composite z-score [4] | composite z-score [5] | composite z-score [6] | composite z-score [7] | composite z-score [8] | composite z-score [9] | composite z-score [10] | composite z-score [11] | composite z-score [12] | composite z-score [13] | composite z-score [14] | composite z-score [15] | composite z-score [16] | z-score [17] | composite z-score [18] | composite z-score [19] | z-score [20]
C=CCN1C(=O)[C@]2(CC=C)N=C(c3ccc(OCCCO)cc3)O[C@@H]2c2ccccc21 | 0.93 | 1.66 (inactive) | 0.193 | -0.0648 | 0.675 | 1.35 | 0.053 | 1.33 | 0.689 | 1.14 | 3.19 | 1.16 | 0.496 | 0.297 | 1.39 | 1.56 | -0.998 | 0.768 | 1.14 | -3.31 (inactive)
O=C1C[C@]2(c3ccc([N+](=O)[O-])cc3)C(=O)N(Cc3ccccc3)c3cc(CO)ccc3[C@H]2N1CC12CC3CC(CC(C3)C1)C2 | -0.729 | -0.767 (inactive) | -0.356 | -0.207 | -0.406 | 0.284 | 1.66 | -1.26 | -1.27 | -1.73 | -1.43 | -0.835 | -0.536 | -1.28 | -1.06 | -0.653 | -0.0834 | -1.17 | -0.786 | -0.271 (inactive)
CCOC(=O)C[C@H]1[C@H](OC(=O)c2ccc(-c3ccccc3)cc2)[C@@H](NC(=O)c2ccc3ccccc3c2)c2cc(OCCCO)ccc2N1C(=O)c1ccc2ccccc2n1 | 0.587 | 0.152 (inactive) | 0.178 | 0.0278 | 0.137 | 1.06 | -0.0403 | 1.04 | -0.0835 | 0.954 | 0.558 | 0.921 | -0.152 | 0.735 | 0.458 | -0.141 | 0.329 | 0.367 | 0.209 | -0.704 (inactive)
CN1C(=O)C2C=CC(C(O)Cc3ccccc3)N(N(c3ccccc3)c3ccccc3)C2C1=O (stereo not given) | 0.829 | 0.895 (inactive) | 0.116 | -0.0086 | 0.613 | 1.02 | 0.521 | 0.805 | -0.897 | 0.325 | 0.548 | 1.17 | 0.293 | 0.331 | 0.307 | -0.622 | 0.54 | -0.0212 | 0.201 | -0.397 (inactive)
COC(=O)[C@@]1(Cc2ccccc2)[C@H]2c3cc(C(=O)N4CCCC4)n(Cc4ccsc4Br)c3C[C@H]2CN1C(=O)c1ccccc1 | 0.842 | -0.314 (inactive) | 0.485 | 0.244 | 0.555 | 2.45 | -0.0293 | 1.33 | -0.265 | 1.01 | 1.6 | 1.23 | 0.619 | 0.789 | 0.647 | -0.282 | 1.88 | -0.524 | 1.25 | 1.79 (inactive)
O=C(O)[C@]1(Cc2ccccc2)N=C(c2ccc(OCCCO)cc2)O[C@@H]1c1ccccc1 | 0.424 | -0.191 (inactive) | -0.122 | -0.14 | 0.837 | 0.689 | -0.278 | -1.24 | -1.65 | 0.0277 | 1.03 | -0.0591 | 0.136 | -0.0288 | -0.431 | -0.846 | -0.069 | -0.296 | -0.218 | 0.779 (inactive)
CC(C)(C)N1CC=CC23O[C@@H]4C=CCOC(=O)[C@@H]4[C@H]2C(=O)N(CCCO)[C@@H]3C1=O (stereo not given in full) | -1.37 | 0.701 (inactive) | -0.478 | -0.179 | 0.917 | 0.216 | -0.343 | -1.01 | -1.64 | -1.62 | -1.08 | -1.21 | -0.595 | -1.79 | -1.79 | -1.28 | -0.908 | -1.34 | -1.13 | -0.11 (inactive)
O=C1C[C@@](C(=O)NCC(F)(F)F)(c2ccc([N+](=O)[O-])cc2)[C@@H](c2ccc(CO)cc2)N1C1CCCCC1 | 0.52 | 0.391 (inactive) | 0.0488 | 0.0257 | 0.685 | 3.17 | 1.21 | 1.29 | 0.489 | 1.15 | 2.22 | 1.22 | 0.847 | 0.956 | 1.47 | 1.28 | 0.0267 | 0.761 | 0.861 | 0.414 (inactive)
C[C@H]1C2=C3C(CC[C@H]4C(OCc5ccc(F)cc5C(F)(F)F)OC[C@](C)([C@@H]34)N(C(=O)OC(C)(C)C)C2)C(CO)C1CO (stereo not given in full) | 0.953 | 1.08 (inactive) | 0.266 | 0.0831 | 0.352 | 3.19 | 0.505 | 1.31 | -1.44 | 0.862 | 0.0803 | 1.12 | 0.882 | 0.944 | 0.578 | -1.89 | 1.31 | -0.781 | 0.608 | 0.608 (inactive)
COC1(C)CN(Cc2ccccc2Br)[C@H](/C=C/c2ccccc2)[C@H](Cc2ccccc2)O1 (stereo not given in full) | -0.403 | 0.0873 (inactive) | -0.236 | -0.198 | 0.0397 | 0.203 | -0.195 | -0.435 | -0.77 | -0.0737 | 0.258 | -0.561 | 0.106 | -0.291 | -0.598 | -0.375 | 0.267 | 0.0787 | 0.0565 | -0.238 (inactive)
O=c1cccc(-c2ccc(C(F)(F)F)cc2)o1 | -0.309 | -0.275 (inactive) | -0.122 | -0.11 | -0.14 | -0.89 | 0.0441 | -1.03 | -0.291 | -0.0038 | 0.728 | -0.955 | -0.136 | -1.1 | -0.398 | -0.41 | 0.77 | -1.03 | -0.399 | 0.854 (inactive)
